Source: PMC4336329 (PLoS ONE, 2015)
Out of some 310,000 compounds screened, about 14,000 (4.5%) showed an effect of 50% or more. Effects have a minus sign here. The entries come from a sample that favours strong results as a whole.

molecular target: human ether-à-go-go-related gene (hERG) potassium channel (human, UniProt Q12809); experiment: primary screen, population patch clamp on CHO cells stably expressing hERG; higher = less effect of the substance
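Note: peak tail current of the secondary pulse compared with the same well before compound.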

Sequence of human ether-à-go-go-related gene (hERG) potassium channel (Q12809 whole entry, looked up): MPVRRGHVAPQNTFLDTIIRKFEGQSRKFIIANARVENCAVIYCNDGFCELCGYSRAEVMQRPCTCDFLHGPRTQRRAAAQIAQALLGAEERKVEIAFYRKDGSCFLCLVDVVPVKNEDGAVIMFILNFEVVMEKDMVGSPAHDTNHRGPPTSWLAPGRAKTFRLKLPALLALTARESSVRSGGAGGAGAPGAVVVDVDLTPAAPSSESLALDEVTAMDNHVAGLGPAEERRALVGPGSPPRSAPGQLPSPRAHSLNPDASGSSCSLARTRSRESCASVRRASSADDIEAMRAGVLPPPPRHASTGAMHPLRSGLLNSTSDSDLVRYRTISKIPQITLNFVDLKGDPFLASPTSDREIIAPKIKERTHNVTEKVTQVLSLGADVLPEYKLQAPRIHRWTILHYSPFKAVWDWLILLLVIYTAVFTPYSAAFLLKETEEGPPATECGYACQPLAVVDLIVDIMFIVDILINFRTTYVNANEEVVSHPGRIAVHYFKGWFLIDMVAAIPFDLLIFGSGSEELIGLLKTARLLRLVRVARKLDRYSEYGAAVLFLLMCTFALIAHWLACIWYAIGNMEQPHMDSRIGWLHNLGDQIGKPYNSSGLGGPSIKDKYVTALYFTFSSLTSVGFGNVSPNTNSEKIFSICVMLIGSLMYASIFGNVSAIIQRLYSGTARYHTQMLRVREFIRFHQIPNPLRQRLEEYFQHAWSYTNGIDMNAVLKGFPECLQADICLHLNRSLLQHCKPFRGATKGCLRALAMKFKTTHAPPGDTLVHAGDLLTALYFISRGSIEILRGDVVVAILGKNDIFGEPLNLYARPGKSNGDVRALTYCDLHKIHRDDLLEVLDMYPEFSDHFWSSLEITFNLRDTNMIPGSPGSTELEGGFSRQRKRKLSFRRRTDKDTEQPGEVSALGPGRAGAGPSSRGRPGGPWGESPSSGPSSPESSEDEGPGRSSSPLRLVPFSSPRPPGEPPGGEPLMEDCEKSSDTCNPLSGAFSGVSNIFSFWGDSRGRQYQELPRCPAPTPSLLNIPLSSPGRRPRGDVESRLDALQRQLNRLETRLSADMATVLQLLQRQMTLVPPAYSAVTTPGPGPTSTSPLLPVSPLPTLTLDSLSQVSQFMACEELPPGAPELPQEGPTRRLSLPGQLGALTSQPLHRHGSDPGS

First: CCOc1ccc(Cc2nc(C)c(CC(=O)N3CCOCC3)c(=O)[nH]2)cc1
Second: Cc1ccc(OCC(O)CN2CCOCC2)cc1C.Cl (centres unmarked)
The “hERG current change (%, negative = inhibition) at 10uM” value of the first is lower: 8.37% for the first, 17.7% for the second.

Compared with `O=C(CSc1ncnc2ccccc12)NCc1ccc2c(c1)OCO2`, `CC1(c2cccc(Br)c2)NC(=O)N(CC(=O)Nc2ccc3c(c2)OCO3)C1=O` (centres unmarked) is higher in “hERG current change (%, negative = inhibition) at 10uM” value: -16.9% for the first, -12.5% for the second.

First: O=C(C(=O)N1CCCc2ccccc21)c1c[nH]c2ccccc12
Second: O=C(CCNS(=O)(=O)/C=C/c1ccccc1)NCCc1c[nH]c2ccccc12
The “hERG current change (%, negative = inhibition) at 10uM” value of the first is higher: 4.5% for the first, 3.88% for the second.

Compared with `O=S(=O)(c1ccc(Cl)cc1)N1CCN(CCc2ccncc2)CC1`, `O=S(=O)(c1ccc(Cl)cc1)N1CCN(CCc2ccccc2)CC1` is higher in “hERG current change (%, negative = inhibition) at 10uM” value: -55.3% for the first, -3.7% for the second.

Compared with `CCS(=O)(=O)N1CCN(Cc2ccncc2)CC1.O=C(O)C(=O)O`, `O=C(O)C(=O)O.O=S(=O)(c1ccc(Cl)cc1)N1CCN(Cc2ccncc2)CC1` is lower in “hERG current change (%, negative = inhibition) at 10uM” value: 13.2% for the first, -51.5% for the second.

First: CC(=O)Nc1ccc(S(=O)(=O)N2CCN(Cc3ccncc3)CC2)cc1
Second: O=S(=O)(c1ccccc1)N1CCN(CCc2ccccc2)CC1
The “hERG current change (%, negative = inhibition) at 10uM” value of the first is lower: -8.67% for the first, 14.2% for the second.

Going from `COc1ccc(C2=NC(C)(C)Cc3cc(OC)c(OC)cc32)cc1` to `COc1ccc(/C=N/Nc2ncc(C(F)(F)F)cc2Cl)c(OC)c1OC`, the “hERG current change (%, negative = inhibition) at 10uM” value rises from -44% to -1.15%.

Compared with `Cc1cccc(OCC(O)Cn2c(=N)n(CCN3CCCCC3)c3ccccc32)c1.Cl` (centres unmarked), `Cc1cccc(OCC(O)Cn2c(=N)n(CCN3CCOCC3)c3ccccc32)c1.Cl` (centres unmarked) is higher in “hERG current change (%, negative = inhibition) at 10uM” value: -80.5% for the first, -57.9% for the second.

First: Cc1ccccc1OCCCN1CCOCC1
Second: COc1ccccc1OCC(O)CN1CCOCC1 (centres unmarked)
The “hERG current change (%, negative = inhibition) at 10uM” value of the first is lower: 9.44% for the first, 15.2% for the second.

Going from `OC(COc1cccc(OCC(O)CN2CCCC2)c1)CN1CCCC1` (centres unmarked) to `Cl.OC(COc1cccc(OCC(O)CN2CCOCC2)c1)CN1CCOCC1` (centres unmarked), the “hERG current change (%, negative = inhibition) at 10uM” value rises from -2.86% to 7.41%.

Going from `Cc1ccccc1OCC(O)Cn1c(=N)n(CCN2CCOCC2)c2ccccc21.Cl` (centres unmarked) to `O=C(CNC(=S)N(CCCN1CCOCC1)Cc1cccs1)NCc1ccccc1Cl`, the “hERG current change (%, negative = inhibition) at 10uM” value rises from -61.5% to -54.2%.

Going from `Cc1ccc(NS(=O)(=O)c2ccc(-c3coc(C)n3)cc2)c(C)c1` to `Cc1cc(S(=O)(=O)Nc2cccc(C(=O)O)c2)c(C)c(S(=O)(=O)c2ccc(Cl)cc2)c1`, the “hERG current change (%, negative = inhibition) at 10uM” value rises from 15.6% to 18.8%.

Going from `CCOC(=O)C(Sc1ncn[nH]1)c1ccccc1` (centres unmarked) to `CCOC(=O)c1c(CSc2ccccc2)oc2ccc(O)cc12`, the “hERG current change (%, negative = inhibition) at 10uM” value rises from -3.76% to 3.91%.

First: Cc1cc(F)ccc1S(=O)(=O)N1CCCOC1CNC(=O)C(=O)NCc1cccnc1 (centres unmarked)
Second: O=C1[C@@H]2[C@H](C(=O)N1Cc1cccnc1)[C@H]1C=C[C@@H]2C1
The “hERG current change (%, negative = inhibition) at 10uM” value of the first is higher: 7.92% for the first, -3.89% for the second.

First: O=C(CNC(=S)N(CCCN1CCOCC1)Cc1cccs1)NCc1ccc(Cl)cc1
Second: CCCCNC(=O)CNC(=S)N(CCCN1CCOCC1)Cc1cccs1
The “hERG current change (%, negative = inhibition) at 10uM” value of the first is lower: -67.7% for the first, -27.4% for the second.

Compared with `O=C(CNC(=S)N(CCCN1CCOCC1)Cc1cccs1)NC1CCCC1`, `O=C(CNC(=S)N(CCCN1CCOCC1)Cc1cccs1)NC1CCCCC1` is lower in “hERG current change (%, negative = inhibition) at 10uM” value: -19.7% for the first, -31.2% for the second.

Compared with `CN(C)CCNC(=O)CNC(=S)N(CCCN1CCOCC1)Cc1cccs1`, `O=C(CNC(=S)N(CCCN1CCOCC1)Cc1cccs1)NCCN1CCOCC1` is lower in “hERG current change (%, negative = inhibition) at 10uM” value: 12.1% for the first, 9.17% for the second.

Compared with `O=C(CNC(=S)N(CCCN1CCOCC1)Cc1cccs1)NC1CCCCCCC1`, `O=C(CNC(=S)N(CCCN1CCOCC1)Cc1cccs1)NCCCN1CCOCC1` is higher in “hERG current change (%, negative = inhibition) at 10uM” value: -61.1% for the first, 15.1% for the second.

First: O=C(NCc1ccc(F)cc1)c1ccc(CS(=O)Cc2ccccc2Cl)o1 (centres unmarked)
Second: COC(=O)Cc1c(CSc2ccccc2)oc2ccc(O)c(CN(C)C)c12
The “hERG current change (%, negative = inhibition) at 10uM” value of the first is higher: -37.3% for the first, -47.8% for the second.

First: Cc1ccc(S(=O)(=O)N2[C@@H](c3ccccc3)C(C(=O)O)=CC[C@H]2c2ccc(Cl)cc2)cc1
Second: Ic1ccccc1CN[C@@H]1C2CCN(CC2)[C@@H]1C(c1ccccc1)c1ccccc1.O.O=C(O)C(=O)O
The “hERG current change (%, negative = inhibition) at 10uM” value of the first is higher: 18.6% for the first, -69.7% for the second.

Going from `CC1=NN(C(N)=S)C(=O)C1N=Nc1ccccc1C(=O)O` (centres unmarked) to `COc1ccc(CNC2CCSc3ccccc32)cc1OC.O=C(O)C(=O)O` (centres unmarked), the “hERG current change (%, negative = inhibition) at 10uM” value falls from 22.1% to 9.97%.

Compared with `Fc1ccc(/C=C/c2nnc(-c3cccs3)o2)cc1`, `Cc1nccc2c1[nH]c1ccccc12` is lower in “hERG current change (%, negative = inhibition) at 10uM” value: 16.7% for the first, 2.16% for the second.

Compared with `CCOC(=O)c1cnc(SCC(=O)Nc2ccc(NC(C)=O)c(OC)c2)nc1N`, `Cc1cc(Cl)ccc1OCC(=O)NNC(=O)C1CSC2(C)CCC(=O)N12` (centres unmarked) is lower in “hERG current change (%, negative = inhibition) at 10uM” value: 2.44% for the first, -18.5% for the second.

First: CCC(Cc1ccccc1)NC(=O)CN(C)S(=O)(=O)c1ccc2c(c1)c(=O)n(C)c(=O)n2C (centres unmarked)
Second: CCOC(=O)c1c(CSCc2ccccc2)oc2ccc(O)c(CN(C)C)c12.Cl
The “hERG current change (%, negative = inhibition) at 10uM” value of the first is higher: -23.5% for the first, -73.4% for the second.

First: Cc1sc2nc(SCC(=O)N3CCN(CCO)CC3)n(-c3ccccc3)c(=O)c2c1C
Second: CCOC(=O)c1c(CSc2ccccc2)oc2cc(Br)c(O)c(CN(C)C)c12.Cl
The “hERG current change (%, negative = inhibition) at 10uM” value of the first is lower: -3.7% for the first, 8.53% for the second.

Compared with `O=C(O)C(=O)O.OC(CNC1CCCCCCC1)c1ccccc1` (centres unmarked), `CCS(=O)(=O)N1CCN(C2CCC(c3ccccc3)CC2)CC1.O=C(O)C(=O)O` (centres unmarked) is lower in “hERG current change (%, negative = inhibition) at 10uM” value: 2.95% for the first, -17.2% for the second.

Compared with `O=C(COC(=O)CNC(=O)c1ccccc1)NCCc1ccccc1`, `CCOC(=O)c1c(-c2ccccc2)oc2ccc(O)c(CN(C)C)c12` is lower in “hERG current change (%, negative = inhibition) at 10uM” value: 4.17% for the first, -40.2% for the second.

First: CCOc1ccc(/C=N/NC(=O)C2CC2)c(OCC)c1
Second: CCN(CC)CCSc1nc2ccc(OC)cc2[nH]1.Cl
The “hERG current change (%, negative = inhibition) at 10uM” value of the first is higher: 2.21% for the first, -64.7% for the second.

First: COc1cc2c(cc1OC)CN(CC(=O)NC(=O)NC1CCCCC1)CC2
Second: COc1ccc2nc(SCC(N)=O)[nH]c2c1
The “hERG current change (%, negative = inhibition) at 10uM” value of the first is higher: 3.28% for the first, -2.83% for the second.

Going from `COc1cc2[nH]c3ccccc3c2cc1C` to `Cc1cc2[nH]c3c(c[n+](C)c4ccccc34)c2cc1C.[I-]`, the “hERG current change (%, negative = inhibition) at 10uM” value falls from 2.45% to -77.8%.

First: COc1ccc2nc(SCCN(C)C)[nH]c2c1.Cl
Second: CC(=O)c1c(CSc2ccccc2)oc2ccc(O)c(CN(C)C)c12.Cl
The “hERG current change (%, negative = inhibition) at 10uM” value of the first is higher: 12.3% for the first, -70.8% for the second.

Compared with `CCOC(=O)c1c(-c2ccccc2)oc2cc(CN(C)C)c(O)c(CN(C)C)c12`, `CCOC(=O)c1c(CN(C)C)oc2cc(CN(C)C)c(O)c(CSc3ccccc3)c12.Cl` is higher in “hERG current change (%, negative = inhibition) at 10uM” value: -41.5% for the first, -19.3% for the second.

`CCOC(=O)c1c(CSc2ccc(CC)cc2)oc2ccc(O)c(CN(C)C)c12.Cl` was tested, and the “hERG current change (%, negative = inhibition) at 10uM” value was -55.3%.
